Experimental findings from ChEMBL document CHEMBL4513216, “Probing the Open Global Health Chemical Diversity Library for Multistage-Active Starting Points for Next-Generation Antimalarials” (ACS Infect Dis, 2020) are described below.

Among all 69,000 compounds or so, about 8,600 (12%) showed an effect of 50% or more. The sample holds strong results, similar compounds and a random draw of the others, so the mix is not that of the screen.

This assay relates to Plasmodium berghei. Nature of the assay: Screen against P. berghei liver stage (PbLuc), transformed with Luciferase, at 10uM. The class given is functional, HepG2. Particulars: tested at 10 uM.
Regarding `CCn1cc(CN2CCCN(C(=O)CCc3cccs3)CC2)cn1`, the INHIBITION was 11.4%.
The result for `CN(C)C(=O)N1C[C@H]2CC[C@@H](C1)N(C(=O)c1c(Cl)cccc1Cl)C2` reads 12.1%; that for `Cc1oncc1C(=O)N1CC[C@@H]2[C@@H]1CC(=O)N2Cc1cccnc1`, 8.66%; that for `O=C1CC(c2ccc(F)cc2)c2cnn(C3CCCC3)c2N1` (centres undefined), 70.2%.
Under `CC(C)c1nc2n(n1)CC(Nc1ncnc3c1CCC3)CC2` (centres undefined) stands 48%.
Under `Cc1nc(-c2cnn(C)c2)nc2c1CN(C(=O)c1ccc[nH]1)CC2` stands 57.1%; under `CS(=O)(=O)Cc1nc(CN2CC=C(c3ccccc3)CC2)cs1`, 27.6%; under `NC(=O)C1=NC2=NS(=O)(=O)c3ccccc3N2N1Cc1ccc(Br)cc1`, 1.96%.
For `O=C(Cc1cccc(O)c1)N1CCCC(O)(CN2CCOCC2)CC1` (centres undefined), the INHIBITION is on record as 6.26%.
The result for `CC1=N[C@@]2(CC[C@@H]3CN(Cc4ccccc4F)C[C@@H]32)C(=O)N1CC1CC1` reads 20.1%.
Turning to `CN(C)C(=O)COc1ccccc1CN1CCOC2(CCCC2)C1`, the INHIBITION turned out to be 7.58%.
The result for `CC(C)c1nc(C2CCCN(C(=O)Cn3ccccc3=O)C2)no1` (centres undefined) reads -7.31%.
The result for `Fc1cccc(-n2ccc(CN3CCCC3Cn3cccn3)n2)c1` (centres undefined) reads -31.8%; that for `COC1COC2(CCN(Cc3ccc4ccccc4n3)CC2)C1` (centres undefined), 57.4%.
Under `Cn1cc(CNC2CCS(=O)(=O)C2)c(-c2cc3ccccc3o2)n1` (centres undefined) stands 35%; under `CC(=O)N1CCCC1c1cccc(Cc2ccccc2F)n1` (centres undefined), 14.8%; under `CCc1csc(C2CCCN(C(=O)COc3cc(C)on3)C2)n1` (centres undefined), 46.2%.
For the compound `Cn1c(CN2CCCCC2)cc(=O)c(O)c1CN1CCCCC1`, the INHIBITION was 74%.
The result for `CN1CCN(Cc2nnc(C3CCN(C(CO)CO)CC3)n2C)CC1` reads 62.9%.
The result for `O=C(c1ccco1)N1CCCC2(CN(Cc3ccoc3)CCO2)C1` (centres undefined) reads -8.25%; that for `N#Cc1ccccc1CN1CCc2sccc2C1`, 60.4%; that for `O=C(CCCOc1cccc(F)c1)N1CCCC(n2cncn2)C1` (centres undefined), -49.5%.
Under `CCOc1ccc2oc(-c3cnn(C)c3C)c(O)c(=O)c2c1` stands 0.207%; under `CC(C)NC(=O)[C@@H]1C[C@H]2OCC[C@H]2N(Cc2ccc3ccccc3n2)C1`, 19.4%; under `O=C([C@H]1C[C@H]2OCC[C@H]2N(CC2CC2)C1)N1CCCCO1`, 29.9%.
`CC(C)CC(=O)N1CCN(C(=O)NC(C)C)CC2(CC(=O)N(C)C2)C1` (centres undefined): the INHIBITION was found to be 34.4%.
Under `Cc1ccc(-c2nc(CC(=O)NCC3CCCOC3)cs2)o1` (centres undefined) stands 44.3%; under `CCc1nc(C)cn1C(=O)Nc1ccccc1`, 48.6%; under `Cc1ccc2snc(C(=O)N3CCN(C(=O)NCCC(C)C)CC3)c2c1`, 28.4%.
